Cruzain inh noDet: inhibitors of Trypanosoma cruzi cruzain without detergent. P25779. purified cruzain, Z-FR-AMC fluorescence, no detergent. Potency, µM, without a hit: max response, negative = inhibition, hits mostly inhibitors. 200,000 compounds, 2.3% hits;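 note: plate controls were enzyme without inhibitor for no effect and buffer without enzyme for full effect; nearly all actives have a fitted effect of over 40% in size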
Target sequence (P25779 123-467 limits assumed): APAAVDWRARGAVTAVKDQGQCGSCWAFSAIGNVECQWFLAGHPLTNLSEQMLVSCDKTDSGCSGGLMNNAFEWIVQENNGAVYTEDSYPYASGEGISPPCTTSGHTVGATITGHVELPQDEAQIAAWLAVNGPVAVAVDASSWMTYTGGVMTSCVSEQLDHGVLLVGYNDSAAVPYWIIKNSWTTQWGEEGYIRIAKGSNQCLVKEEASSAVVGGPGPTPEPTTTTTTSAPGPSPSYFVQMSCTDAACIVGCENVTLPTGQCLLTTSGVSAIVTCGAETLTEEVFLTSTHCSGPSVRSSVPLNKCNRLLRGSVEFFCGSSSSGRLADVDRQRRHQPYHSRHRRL
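Detergent-free condition (0.00005% Triton X-100) in acetate buffer pH 5.5 with DTT. 1.5 nM enzyme and compound were pre-mixed 15 min, then 2 uM Z-FR-AMC substrate added; reaction progress from fluorescence change between first and third reads (60 s).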
Cruzain Triton: inhibitors of Trypanosoma cruzi cruzain with detergent; 200,000 compounds, 0.43% hits; AID 1478; P25779; Potency, µM, for inactives: max response, negative = inhibition, usual class: inhibitors; purified cruzain, Z-FR-AMC fluorescence, 0.01% Triton;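 note: plate controls were neutral wells for no effect and buffer without enzyme for full effect; nearly all actives have a fitted effect of over 40% in size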
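Read-out: AMC fluorescence (360 nm excitation, 450 nm emission), four reads over 2 min, first-to-third difference used. Conditions: cruzain 1.5 nM, Z-FR-AMC 2 uM, pH 5.5 acetate, 5 mM DTT, 0.01% Triton X-100.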
An asterisk follows results filed as active; ? = inconclusive; ! = not active in a repeat. Most compounds without a hit are left out; they make up all but 2.4% or so of the library. Calls come from the whole dose curve; as a rule, active = well fitted curve in the direction sought with a large enough effect; inconclusive = small, poorly fitted or top-dose-only effect, or another doubt; inactive = no such curve, though single readings can be large; an effect the other way counts as inactive or inconclusive. Potency is the fitted concentration of half-maximal effect.

SMILES | Cruzain inh noDet | Cruzain Triton
Cc1ccc(C(=O)Nc2nc(COc3ccccc3)cs2)s1 | -4% | 5%
O=C(CCc1ccccc1)N1CCc2c([nH]c3ccccc23)C1c1ccc(Cl)cc1 (stereo not given) | ? | 2%
O=C(NNC(=O)c1sc2cccc(Cl)c2c1Cl)Nc1ccccc1 | 10µM* | 2%
CCOC(=O)c1c(NC(=O)CSc2nnc(-c3c[nH]c4ccccc34)n2CCOC)sc2c1CCCCC2 | -9% | 1%
Nc1nnc(SCC(=O)c2ccc3ccccc3c2)s1 | 32µM* | -5%
Cc1ccc(S(=O)(=O)/C(=C/Cl)NC(=O)c2ccccc2)cc1 | 25µM* | 22µM*
Cn1cc(/C=N/n2cnc3sc4c(c3c2=O)CCCC4)c2ccccc21 | ? | -4%
Cc1ccc(S(=O)(=O)c2cn(CC(=O)Nc3ccc(C)c(Cl)c3)c3ccc(C)cc3c2=O)cc1 | ? | -3%
Cc1cc(N)ccc1-n1c(C)ccc1C | -2% | -5%
Cc1ccc(Cl)c(OCC(=O)Nc2ccc3c(c2)OCCO3)c1 | -6% | -1%
CSc1ccc(/C=c2\s/c(=C\C(=O)C(C)(C)C)n(CC(=O)NCCC3=CCCCC3)c2=O)cc1 | 3.2µM* | -3%
CCOc1ccc(C2C=C(c3ccc(C)cc3)Nc3nnnn32)cc1 (stereo not given) | -13% | -7%
COC(=O)c1c(NC(=O)c2ccc(N(C)S(=O)(=O)c3ccc(C)cc3)cc2)sc2c1CCCC2 | 4µM* | -4%
Cc1cccc(/C=C2\CCC(=C3SCCCS3)C2=O)c1 | -1% | -8%
C/C(=N\NC(=O)C1CCCN(S(=O)(=O)c2ccccc2)C1)c1ccccn1 (stereo not given) | 18% | 2%
COCc1cc(=O)[nH]c(SCC(=O)Nc2ccccc2)n1 | -8% | 2%
CCOc1ccccc1NC(=S)NC(=O)CCCOc1ccc(Cl)cc1Cl | 20µM* | -2%
O=C1CC(c2ccccc2Cl)Cc2c1cnn2-c1nc2ccccc2s1 (stereo not given) | 13µM* | -4%
CC(C)(C)C1CCC2(CC1)Nc1cccc3cccc(c13)N2 | 25µM* | -6%
N#Cc1sc2nc(-c3ccccc3)cc(-c3ccco3)c2c1N | -15% | -14%
O=C1C(SCCO)=C(SCCO)C(=O)c2ccccc21 | 25µM*! | ?
O=C(NC(=S)Nc1cccc([N+](=O)[O-])c1)c1ccco1 | -1% | -1%
Cc1ccc(C2CC(=O)N(Cc3ccccc3F)c3c2c(C)nn3-c2nc(C)cc(C)n2)cc1 (stereo not given) | ? | -4%
CCOC(=O)N1[C@@H]2C=C(C)[C@@H]2[C@@H]2[C@@H](C)C(=O)N21 | 13µM* | 13µM*
Cc1nc(NC(=O)/C=C/c2ccccc2)sc1C(=O)Nc1ccccc1Cl | 10µM* | -3%
SMILES | Cruzain inh noDet | Cruzain Triton
Cc1oc2ncn(C)c(=O)c2c1C(=O)NC(C)c1ccccc1 (stereo not given) | 8% | 3%
O=C(OCC(=O)c1ccc([N+](=O)[O-])cc1)/C(=C/c1ccc(Cl)cc1)NC(=O)c1ccccc1 | 16µM* | 2.8µM*
O=C(Nc1ccc([N+](=O)[O-])cc1Cl)c1cc(Cl)ccc1O | 13% | 5.6µM*!
CCC(CC)NCc1ccc(OC)cc1OC | -11% | -5%
CCSc1nnc(C)c2ccccc12 | 3% | 2%
N/N=c1\sc2ccccc2n1-c1ccccc1 | 16µM* | -3%
Cc1ccc(/C=C2\SC(=S)N(CC(=O)Nc3ncc(Cc4ccccc4Cl)s3)C2=O)cc1 | 3.2µM* | -10%
COC(=O)c1c(NC(=O)CS(=O)(=O)c2ccc(C)cc2)sc2c1CCCC2 | ? | -8%
Cc1cn2c(=O)c3ccccc3nc2n2c(=O)c3ccccc3nc12 | -5% | 0%
FC(F)(F)c1cccc(Nc2c3c(nc4ccc(Cl)cc24)CCC3)c1 | -2% | -14%
CCN(C(=O)CSc1nc2cc(C(=O)OC)ccc2c(=O)n1Cc1ccco1)c1cccc(C)c1 | 1% | -1%
Cc1csc(/N=C/c2ccc([N+](=O)[O-])cc2)n1 | 20µM* | 1%
CCCCC(=O)Nc1ccc(C(=O)NNC(=O)c2cccs2)cc1 | -4% | 3%
O=C(Nc1ccc(N2CCOCC2)c(Cl)c1)c1cc2ccccc2o1 | 4% | -8%
CCc1ccc(/C=N/NC(=O)c2cc(C3CC3)nc3ccc(Br)cc23)s1 | 25µM* | 3%
Cc1sc(NC(=O)c2cc(-c3ccc(Cl)cc3)nc3ccccc23)c(C(N)=O)c1C | 13µM* | -4%
Cc1ccc(NC(=O)Cn2c(-c3ccc4c(c3)OCO4)cn(-c3ccccc3)c2=O)cc1C | -21% | -8%
Cc1cccc(C(=O)Nc2sc3c(c2C#N)CCCCC3)c1 | ? | 3%
Cn1cccc1-c1nc2ccc(NC(=O)c3ccco3)cc2[nH]1 | -4% | -10%
CCN1CCc2c(sc(N)c2C#N)C1 | -5% | -3%
COc1ccccc1/C=C\C=N\n1c(-c2ccc(Cl)cc2)n[nH]c1=S | ? | 1%
Cn1c(=O)c2c([nH]c(=O)n2C)n(C)c1=O | 3% | 5%
CCCc1ccc(Oc2coc3cc(OCC(=O)Nc4ccccc4C)ccc3c2=O)cc1 | 6% | -4%
Cc1ccc(CSc2nc3ccccc3c(=O)n2CCCC(=O)NCc2ccco2)cc1 | 4% | -1%
COc1cccc(NC(=O)C(OC(=O)/C=C/c2ccc3c(c2)OCO3)c2ccccc2)c1 (stereo not given) | 20µM* | -5%
SMILES | Cruzain inh noDet | Cruzain Triton
O=C(Nc1cccc(Br)c1)c1ccc(CSc2ccccc2)cc1 | -9% | 4%
COc1cccc(C(=O)n2c(SC)nc3cc4c(cc32)OCCO4)c1 | 23% | -15%
COc1ccc(OCC(=O)Nc2nc(-c3ccc(Br)cc3)ns2)cc1 | -10% | -4%
O=C(CN1C(=O)c2ccccc2C1=O)NCC(=O)OCC(=O)c1ccc(Br)cc1 | -9% | 0%
COc1ccc(C(=O)N2CCC(c3c[nH]c4ccccc34)(c3c[nH]c4ccccc34)CC2)cc1 | -15% | -3%
Cc1ccc(C(=O)NCc2ccco2)cc1Br | 2% | -1%
CON(c1nc(Cl)nc(N(C)C)n1)S(=O)(=O)c1ccccc1Cl | 1% | 0%
CCOc1ccc(NS(=O)(=O)c2cc(NC(=O)c3cccc(C)c3)ccc2Cl)cc1 | -11% | -4%
CCCCCSc1nnc2c(n1)[nH]c1c(C)cccc12 | ? | -1%
O=c1cnc2cnc(N3CCOCC3)nc2n1C[C@H]1CCCO1 | -7% | -10%
O=C(NC1(C(F)(F)F)NC(=O)N(Cc2cccnc2)C1=O)c1ccccc1 (stereo not given) | -1% | -2%
Cc1c(NC(=O)c2ccc(N3CCCC3)c([N+](=O)[O-])c2)cccc1-c1nc2ccccc2s1 | 7.9µM* | -7%
CCS(=O)(=O)N1Cc2ccccc2CC1C(=O)Nc1nccs1 (stereo not given) | -5% | 7%
COc1cccc(NC(=O)CCCn2c(=O)[nH]c3ccccc3c2=O)c1 | 0% | -3%
Cc1ccc(Cc2cnc(NC(=O)/C(C#N)=C/c3ccc(-c4ccccc4[N+](=O)[O-])o3)s2)cc1 | 10µM* | -1%

Screening data deposited in PubChem by National Center for Advancing Translational Sciences (NCATS).
